{
  "source": "PubChem BioAssay (NCI)",
  "note": "Compounds without any hit were thinned out: in the full panel of roughly 79,000, 15% have a hit. A number with no mark means an inactive call. Active and inactive are the calls of the source. Rule as the data show it: active = growth inhibition above about 70%; inactive = the rest.",
  "data": [
    {"assay": "NCI Yeast Anticancer Drug Screen. Data for the rad50EPP+ strain (AID 151);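 also: 0% = growth of vehicle-treated control cultures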", "settings": "S. cerevisiae rad50 mutant strain, at 100.0 µM, hits give high values", "procedure,_shortened": "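Strain rad50EPP+; compound exposure; % growth inhibition vs vehicle.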", "values": [
      {"smiles": "O=C1/C(=C/c2ccccc2)CCCC1CN1CCCCC1", "note": "(stereo not drawn)", "growth inhibition": "51%"},
      {"smiles": "C#CCN(Cc1ccc2nc(N)[nH]c(=O)c2c1)c1ccc(C(=O)NC(CCC(=O)O)C(=O)O)cc1", "note": "(stereo not drawn)", "growth inhibition": "41%"},
      {"smiles": "CCOC1(c2cccc([N+](=O)[O-])c2)c2ccccc2Oc2ccccc21", "growth inhibition": "19%"},
      {"smiles": "O=C(O)CNC(=S)Nc1ccccc1", "growth inhibition": "56%"},
      {"smiles": "N/C(=N/N=C/c1cc(Br)cc(Br)c1O)NO", "growth inhibition": "73% (active)"},
      {"smiles": "C[Si](C)(C)/C=C/CCNC(C#N)c1ccccc1", "note": "(stereo not drawn)", "growth inhibition": "74% (active)"},
      {"smiles": "CCCCCCCCCCCCCCCCOP(=O)(O)OCC(N)C(=O)O", "note": "(stereo not drawn)", "growth inhibition": "98% (active)"},
      {"smiles": "CC1=C(C(=O)NCc2ccccc2)C(c2ccccc2)C(C(=O)NCc2ccccc2)=C(C)N1", "growth inhibition": "0%"},
      {"smiles": "O=[N+]([O-])c1cc(S(=O)(=O)Nc2ccccc2)ccc1Nc1ccccc1", "growth inhibition": "3%"},
      {"smiles": "COc1cc2ccnc(-c3c4ccccc4c(N)c4c(OC)c(OC)ccc34)c2cc1OC", "growth inhibition": "49%"},
      {"smiles": "CCOC(=O)C(Br)C(Br)c1ccccc1Cl", "note": "(stereo not drawn)", "growth inhibition": "99% (active)"},
      {"smiles": "CCOC(=O)C1=C(C)NC(C)=C(C(=O)OCCNC(=O)c2ccc(N=[N+]=[N-])cc2)C1c1ccccc1C(F)(F)F", "note": "(stereo not drawn)", "growth inhibition": "-11%"},
      {"smiles": "Cc1cc(C)c(NC(=S)NC(=O)c2ccccc2)cc1C", "growth inhibition": "-5%"},
      {"smiles": "CNCCCNc1c2ccccc2nc2cccc([N+](=O)[O-])c12", "growth inhibition": "98% (active)"},
      {"smiles": "COc1c(O)c(C=O)c(Br)c(C=O)c1O", "growth inhibition": "99% (active)"},
      {"smiles": "Cc1c(C)c(C)c(CSC(=N)N)c(C)c1C", "growth inhibition": "96% (active)"},
      {"smiles": "O=C(CSC(=S)N1CCCCC1)Nc1nc2c(s1)CCCC2", "growth inhibition": "41%"},
      {"smiles": "CNC(=O)OCc1c(COC(=O)NC)c(-c2ccc(Cl)cc2)n2c1CCC2", "growth inhibition": "-26%"},
      {"smiles": "CC(=O)OC1CC2C(C)(C)C(=O)C=C[C@]2(C)C2CCC3(C)C(=CCC3[C@H](CO)C[C@H](O)C(=O)C(C)(C)O)[C@]12C", "note": "(stereo partly drawn)", "growth inhibition": "-31%"},
      {"smiles": "CCCCCCOC(=O)NCCOC(=O)Nc1ccccc1", "growth inhibition": "15%"},
      {"smiles": "C[C](C)(C)[Ge]([O][Ge]([c]1ccccc1)[c]1ccccc1)([O][Ge]([c]1ccccc1)[c]1ccccc1)[C](C)(C)C", "growth inhibition": "-3%"},
      {"smiles": "CCc1c(Cl)c(C)cc(O)c1Cl", "growth inhibition": "89% (active)"},
      {"smiles": "Cc1nc(Nc2ccccc2[N+](=O)[O-])sc1C(=O)CC(=O)C(=O)Nc1c(C(C)C)cccc1C(C)C", "growth inhibition": "59%"},
      {"smiles": "O=[N+]([O-])c1cccc2nc3ccccc3c(NCCCn3ccnc3[N+](=O)[O-])c12", "growth inhibition": "90% (active)"},
      {"smiles": "CCCCCCC(O)CNCc1ccnc2ccc(OC)cc12", "note": "(stereo not drawn)", "growth inhibition": "2%"},
      {"smiles": "Cc1c2cccc(Sc3ccccc3)c2c2c3c(cccc13)[S+](c1ccccc1)C2", "note": "(stereo not drawn)", "growth inhibition": "88% (active)"},
      {"smiles": "C=C1CCC(O)C/C1=C/C=C1\\CCCC2(C)C1CCC2C(C)CCCC(C)C", "note": "(stereo not drawn)", "growth inhibition": "73% (active)"},
      {"smiles": "NC1=NNC2(C(N)=N1)c1ccccc1-c1ccccc12", "growth inhibition": "76% (active)"},
      {"smiles": "COc1cc2cc3c4cc(OC)c(OC)cc4cc[n+]3c(C)c2cc1OC", "growth inhibition": "-26%"},
      {"smiles": "COC(=O)NC1C(C)OC(OC2C/C=C(/C)C3C=CC4C(OC5CC(OC6CC(O)C(OC7CC(O)C(OC)C(C)O7)C(C)O6)C(O)C(C)O5)C(C)CC(C)C4C3(C)/C(O)=C3\\C(=O)OC4(CC(C)C(CO)=CC4/C=C\\2C)C3=O)CC1(C)[N+](=O)[O-]", "note": "(stereo not drawn)", "growth inhibition": "11%"},
      {"smiles": "O=C1CSC(c2cccc(Cl)c2)N1c1ccc(-c2ccc(-n3c(-c4ccccc4)nc4ccccc4c3=O)cc2)cc1", "note": "(stereo not drawn)", "growth inhibition": "-4%"},
      {"smiles": "CCOC(=O)C(C(=O)OCC)=P(c1ccccc1)(c1ccccc1)c1ccccc1", "growth inhibition": "3%"},
      {"smiles": "COc1ccc(N=CN(C)C)c(C)c1", "growth inhibition": "71% (active)"},
      {"smiles": "Cc1cc(S(=O)(=O)Nc2nnc3cnc4ccccc4n23)c(S)cc1Cl", "growth inhibition": "-59%"},
      {"smiles": "O=C(Oc1ccc2c(c1)CN(Cc1ccccc1)CO2)c1ccccc1", "growth inhibition": "22%"},
      {"smiles": "CN(C)[C@@H]1C(=O)C(C(N)=O)=C(O)[C@@]2(O)C(=O)C3=C(O)c4c(O)cccc4C[C@H]3C[C@@H]12", "growth inhibition": "9%"},
      {"smiles": "O=[N+]([O-])c1ccc2c(c1)/C(=N/N=C1c3ccccc3Cc3ccccc31)c1cc([N+](=O)[O-])cc([N+](=O)[O-])c1-2", "growth inhibition": "94% (active)"},
      {"smiles": "Cc1nc2c(Br)cc(Br)cc2c(=O)n1-c1ccccc1NC1OCC(O)C(O)C1O", "note": "(stereo not drawn)", "growth inhibition": "8%"},
      {"smiles": "Cc1cc(N(CCOS(C)(=O)=O)CCOS(C)(=O)=O)ccc1C=Nc1ccc(-c2nc(Cc3ccccc3)sc2C)cc1", "growth inhibition": "92% (active)"}
    ]},
    {"assay": "NCI Yeast Anticancer Drug Screen. Data for the mgt1 strain (AID 153)", "settings": "S. cerevisiae mgt1 mutant growth inhibition; at 1.2 µM; hits give high values", "procedure,_shortened": "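Read-out: yeast growth inhibition vs vehicle control. Strain mgt1, drawn from a panel altered in DNA damage repair or cell cycle control.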", "units": {"growth inhibition": "%"}, "values": [
      {"smiles": "O=C1/C(=C/c2ccccc2)CCCC1CN1CCCCC1", "note": "(stereo not drawn)", "growth inhibition": 16},
      {"smiles": "C#CCN(Cc1ccc2nc(N)[nH]c(=O)c2c1)c1ccc(C(=O)NC(CCC(=O)O)C(=O)O)cc1", "note": "(stereo not drawn)", "growth inhibition": -29},
      {"smiles": "CCOC1(c2cccc([N+](=O)[O-])c2)c2ccccc2Oc2ccccc21", "growth inhibition": 0},
      {"smiles": "O=C(O)CNC(=S)Nc1ccccc1", "growth inhibition": -36},
      {"smiles": "N/C(=N/N=C/c1cc(Br)cc(Br)c1O)NO", "growth inhibition": -36},
      {"smiles": "C[Si](C)(C)/C=C/CCNC(C#N)c1ccccc1", "note": "(stereo not drawn)", "growth inhibition": -14},
      {"smiles": "CCCCCCCCCCCCCCCCOP(=O)(O)OCC(N)C(=O)O", "note": "(stereo not drawn)", "growth inhibition": -1},
      {"smiles": "CC1=C(C(=O)NCc2ccccc2)C(c2ccccc2)C(C(=O)NCc2ccccc2)=C(C)N1", "growth inhibition": -2},
      {"smiles": "O=[N+]([O-])c1cc(S(=O)(=O)Nc2ccccc2)ccc1Nc1ccccc1", "growth inhibition": -18},
      {"smiles": "COc1cc2ccnc(-c3c4ccccc4c(N)c4c(OC)c(OC)ccc34)c2cc1OC", "growth inhibition": -1},
      {"smiles": "CCOC(=O)C(Br)C(Br)c1ccccc1Cl", "note": "(stereo not drawn)", "growth inhibition": 0},
      {"smiles": "CCOC(=O)C1=C(C)NC(C)=C(C(=O)OCCNC(=O)c2ccc(N=[N+]=[N-])cc2)C1c1ccccc1C(F)(F)F", "note": "(stereo not drawn)", "growth inhibition": -2},
      {"smiles": "Cc1cc(C)c(NC(=S)NC(=O)c2ccccc2)cc1C", "growth inhibition": -57},
      {"smiles": "CNCCCNc1c2ccccc2nc2cccc([N+](=O)[O-])c12", "growth inhibition": 18},
      {"smiles": "COc1c(O)c(C=O)c(Br)c(C=O)c1O", "growth inhibition": -2},
      {"smiles": "Cc1c(C)c(C)c(CSC(=N)N)c(C)c1C", "growth inhibition": -52},
      {"smiles": "O=C(CSC(=S)N1CCCCC1)Nc1nc2c(s1)CCCC2", "growth inhibition": -8},
      {"smiles": "CNC(=O)OCc1c(COC(=O)NC)c(-c2ccc(Cl)cc2)n2c1CCC2", "growth inhibition": -47},
      {"smiles": "CC(=O)OC1CC2C(C)(C)C(=O)C=C[C@]2(C)C2CCC3(C)C(=CCC3[C@H](CO)C[C@H](O)C(=O)C(C)(C)O)[C@]12C", "note": "(stereo partly drawn)", "growth inhibition": -26},
      {"smiles": "CCCCCCOC(=O)NCCOC(=O)Nc1ccccc1", "growth inhibition": -1},
      {"smiles": "C[C](C)(C)[Ge]([O][Ge]([c]1ccccc1)[c]1ccccc1)([O][Ge]([c]1ccccc1)[c]1ccccc1)[C](C)(C)C", "growth inhibition": -2},
      {"smiles": "CCc1c(Cl)c(C)cc(O)c1Cl", "growth inhibition": 19},
      {"smiles": "Cc1nc(Nc2ccccc2[N+](=O)[O-])sc1C(=O)CC(=O)C(=O)Nc1c(C(C)C)cccc1C(C)C", "growth inhibition": -1},
      {"smiles": "O=[N+]([O-])c1cccc2nc3ccccc3c(NCCCn3ccnc3[N+](=O)[O-])c12", "growth inhibition": 17},
      {"smiles": "CCCCCCC(O)CNCc1ccnc2ccc(OC)cc12", "note": "(stereo not drawn)", "growth inhibition": 1},
      {"smiles": "Cc1c2cccc(Sc3ccccc3)c2c2c3c(cccc13)[S+](c1ccccc1)C2", "note": "(stereo not drawn)", "growth inhibition": 5},
      {"smiles": "C=C1CCC(O)C/C1=C/C=C1\\CCCC2(C)C1CCC2C(C)CCCC(C)C", "note": "(stereo not drawn)", "growth inhibition": -21},
      {"smiles": "NC1=NNC2(C(N)=N1)c1ccccc1-c1ccccc12", "growth inhibition": 12},
      {"smiles": "COc1cc2cc3c4cc(OC)c(OC)cc4cc[n+]3c(C)c2cc1OC", "growth inhibition": -21},
      {"smiles": "COC(=O)NC1C(C)OC(OC2C/C=C(/C)C3C=CC4C(OC5CC(OC6CC(O)C(OC7CC(O)C(OC)C(C)O7)C(C)O6)C(O)C(C)O5)C(C)CC(C)C4C3(C)/C(O)=C3\\C(=O)OC4(CC(C)C(CO)=CC4/C=C\\2C)C3=O)CC1(C)[N+](=O)[O-]", "note": "(stereo not drawn)", "growth inhibition": -7},
      {"smiles": "O=C1CSC(c2cccc(Cl)c2)N1c1ccc(-c2ccc(-n3c(-c4ccccc4)nc4ccccc4c3=O)cc2)cc1", "note": "(stereo not drawn)", "growth inhibition": 1},
      {"smiles": "CCOC(=O)C(C(=O)OCC)=P(c1ccccc1)(c1ccccc1)c1ccccc1", "growth inhibition": 0},
      {"smiles": "COc1ccc(N=CN(C)C)c(C)c1", "growth inhibition": -40},
      {"smiles": "Cc1cc(S(=O)(=O)Nc2nnc3cnc4ccccc4n23)c(S)cc1Cl", "growth inhibition": -2},
      {"smiles": "O=C(Oc1ccc2c(c1)CN(Cc1ccccc1)CO2)c1ccccc1", "growth inhibition": -1},
      {"smiles": "CN(C)[C@@H]1C(=O)C(C(N)=O)=C(O)[C@@]2(O)C(=O)C3=C(O)c4c(O)cccc4C[C@H]3C[C@@H]12", "growth inhibition": 0},
      {"smiles": "O=[N+]([O-])c1ccc2c(c1)/C(=N/N=C1c3ccccc3Cc3ccccc31)c1cc([N+](=O)[O-])cc([N+](=O)[O-])c1-2", "growth inhibition": 16},
      {"smiles": "Cc1nc2c(Br)cc(Br)cc2c(=O)n1-c1ccccc1NC1OCC(O)C(O)C1O", "note": "(stereo not drawn)", "growth inhibition": 25},
      {"smiles": "Cc1cc(N(CCOS(C)(=O)=O)CCOS(C)(=O)=O)ccc1C=Nc1ccc(-c2nc(Cc3ccccc3)sc2C)cc1", "growth inhibition": -24}
    ]}
  ]
}
